Laboratory results as given in paper PMC7862700, “An all-to-all approach to the identification of sequence-specific readers for epigenetic DNA modifications on cytosine”.

Assays:
Experiment in all cases: DAPPL (digital affinity profiling via proximity ligation, sequencing); 10 mM Tris-HCl pH 7.5, 50 mM NaCl, 1 mM DTT, 4% glycerol, room temperature, 30 min; GST-TFs on glutathione beads, 16-mer random dsDNA library, 0.1% formaldehyde crosslink after washing; high values mean tight binding
Settings in all cases: protein: recombinant; tags: N-terminal GST; dsDNA, one strand shown
FLI1 = target: T1, FLI1 (Homo sapiens, UniProt Q01543 1-452)
T1 sequence: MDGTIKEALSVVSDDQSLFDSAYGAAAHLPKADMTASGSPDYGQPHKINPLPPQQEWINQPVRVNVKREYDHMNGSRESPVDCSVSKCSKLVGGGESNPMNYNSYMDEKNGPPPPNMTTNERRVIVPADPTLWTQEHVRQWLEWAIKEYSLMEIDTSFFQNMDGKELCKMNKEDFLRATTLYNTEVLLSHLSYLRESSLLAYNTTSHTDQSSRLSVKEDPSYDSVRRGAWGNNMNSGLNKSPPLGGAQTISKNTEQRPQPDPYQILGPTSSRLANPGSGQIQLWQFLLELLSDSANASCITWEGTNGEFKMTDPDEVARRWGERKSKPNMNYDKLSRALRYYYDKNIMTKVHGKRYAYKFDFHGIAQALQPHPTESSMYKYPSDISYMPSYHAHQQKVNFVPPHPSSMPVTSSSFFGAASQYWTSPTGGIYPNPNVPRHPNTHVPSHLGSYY
In short: (§1)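 A tag-only sample was pooled with DNA-barcoded human transcription factors that had been expressed in yeast as GST fusions and captured on glutathione beads. The pools were incubated for 30 min at room temperature with 200 nmole of a random double-stranded 16-mer DNA library in Tris/NaCl/DTT/glycerol buffer, then washed, crosslinked with 0.1% formaldehyde, proximity-ligated (BsaI/T4 ligase, 1 h, 37 °C), PCR-amplified and sequenced on an Illumina NextSeq500. Binding signal is each hexamer's read frequency for a factor divided by its frequency for the tag-only sample.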

ELK1 = target: T2, ELK1 (Homo sapiens, UniProt P19419 1-428)
T2 sequence: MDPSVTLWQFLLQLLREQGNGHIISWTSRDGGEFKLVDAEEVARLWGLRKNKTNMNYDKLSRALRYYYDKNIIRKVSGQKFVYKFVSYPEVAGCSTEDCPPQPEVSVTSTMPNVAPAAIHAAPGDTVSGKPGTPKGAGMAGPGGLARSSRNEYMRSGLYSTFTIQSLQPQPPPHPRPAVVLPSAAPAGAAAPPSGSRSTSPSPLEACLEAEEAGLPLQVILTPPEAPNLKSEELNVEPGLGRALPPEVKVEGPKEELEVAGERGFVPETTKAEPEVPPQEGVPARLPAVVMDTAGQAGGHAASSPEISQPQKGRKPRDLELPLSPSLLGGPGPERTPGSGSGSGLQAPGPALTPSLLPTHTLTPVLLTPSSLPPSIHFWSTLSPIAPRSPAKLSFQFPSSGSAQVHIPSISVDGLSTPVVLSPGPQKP
In short: as §1

GABPA = target: T3, GABPA (Homo sapiens, UniProt Q06546 1-454)
T3 sequence: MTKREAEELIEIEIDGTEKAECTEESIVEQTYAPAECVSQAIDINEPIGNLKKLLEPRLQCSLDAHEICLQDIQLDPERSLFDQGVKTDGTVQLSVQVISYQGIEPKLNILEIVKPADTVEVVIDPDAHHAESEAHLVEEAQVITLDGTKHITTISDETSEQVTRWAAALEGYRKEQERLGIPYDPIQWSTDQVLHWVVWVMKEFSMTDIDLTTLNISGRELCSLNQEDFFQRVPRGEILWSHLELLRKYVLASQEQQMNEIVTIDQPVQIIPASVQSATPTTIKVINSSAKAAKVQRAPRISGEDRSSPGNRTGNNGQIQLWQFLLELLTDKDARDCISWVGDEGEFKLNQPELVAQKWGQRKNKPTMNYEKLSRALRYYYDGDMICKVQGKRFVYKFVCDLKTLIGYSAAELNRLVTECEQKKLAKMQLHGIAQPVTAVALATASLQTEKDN
In short: as §1

ERG = target: T4, ERG (Homo sapiens, UniProt P11308 1-479)
T4 sequence: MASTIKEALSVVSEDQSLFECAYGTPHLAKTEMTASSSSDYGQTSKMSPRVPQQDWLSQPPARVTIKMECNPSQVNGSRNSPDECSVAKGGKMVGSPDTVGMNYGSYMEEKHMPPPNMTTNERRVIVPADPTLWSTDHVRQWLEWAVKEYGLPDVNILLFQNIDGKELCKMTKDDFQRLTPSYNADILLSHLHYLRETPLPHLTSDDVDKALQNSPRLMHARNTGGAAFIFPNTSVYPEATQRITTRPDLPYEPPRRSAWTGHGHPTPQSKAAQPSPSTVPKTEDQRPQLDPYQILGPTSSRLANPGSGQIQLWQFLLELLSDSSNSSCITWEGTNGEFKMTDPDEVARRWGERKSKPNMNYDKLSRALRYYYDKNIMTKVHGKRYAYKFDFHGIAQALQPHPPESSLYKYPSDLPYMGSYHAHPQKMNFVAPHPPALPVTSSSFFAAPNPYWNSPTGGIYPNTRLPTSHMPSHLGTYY
In short: as §1

ELF1 = ELF1 (Homo sapiens, UniProt P32519 1-619)
ELF1, sequence (P32519 whole entry): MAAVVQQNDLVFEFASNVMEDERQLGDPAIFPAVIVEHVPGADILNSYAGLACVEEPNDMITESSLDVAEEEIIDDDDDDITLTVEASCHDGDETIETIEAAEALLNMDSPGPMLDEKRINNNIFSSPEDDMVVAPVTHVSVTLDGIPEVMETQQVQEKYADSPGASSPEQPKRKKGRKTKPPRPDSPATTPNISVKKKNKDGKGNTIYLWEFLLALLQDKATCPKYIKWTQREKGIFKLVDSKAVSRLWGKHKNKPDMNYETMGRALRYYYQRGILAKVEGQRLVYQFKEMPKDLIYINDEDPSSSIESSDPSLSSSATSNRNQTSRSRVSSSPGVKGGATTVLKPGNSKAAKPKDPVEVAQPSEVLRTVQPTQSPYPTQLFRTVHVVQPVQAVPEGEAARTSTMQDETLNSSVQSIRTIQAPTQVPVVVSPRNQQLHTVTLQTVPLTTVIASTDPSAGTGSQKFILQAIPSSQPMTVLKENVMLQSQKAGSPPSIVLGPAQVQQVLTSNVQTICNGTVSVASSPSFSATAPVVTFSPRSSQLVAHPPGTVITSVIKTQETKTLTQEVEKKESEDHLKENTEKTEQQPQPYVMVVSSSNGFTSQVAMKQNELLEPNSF
In short: as §1

EHF = target: T5, EHF (Homo sapiens, UniProt Q9NZC4 1-300)
T5 sequence: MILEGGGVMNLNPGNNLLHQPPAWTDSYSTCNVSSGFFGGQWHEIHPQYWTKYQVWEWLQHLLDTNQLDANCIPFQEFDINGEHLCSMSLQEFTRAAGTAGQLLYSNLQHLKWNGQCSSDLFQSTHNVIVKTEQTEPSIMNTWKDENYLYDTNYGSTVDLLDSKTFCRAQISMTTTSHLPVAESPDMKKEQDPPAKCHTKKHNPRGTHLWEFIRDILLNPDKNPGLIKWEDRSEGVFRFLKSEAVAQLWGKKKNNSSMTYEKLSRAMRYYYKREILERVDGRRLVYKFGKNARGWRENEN
In short: as §1

SPI1 = SPI1 (Homo sapiens, UniProt P17947 1-270)
In short: as §1

SPIB = SPIB (Homo sapiens, UniProt Q01892 1-262)
SPIB, sequence (Q01892 whole entry): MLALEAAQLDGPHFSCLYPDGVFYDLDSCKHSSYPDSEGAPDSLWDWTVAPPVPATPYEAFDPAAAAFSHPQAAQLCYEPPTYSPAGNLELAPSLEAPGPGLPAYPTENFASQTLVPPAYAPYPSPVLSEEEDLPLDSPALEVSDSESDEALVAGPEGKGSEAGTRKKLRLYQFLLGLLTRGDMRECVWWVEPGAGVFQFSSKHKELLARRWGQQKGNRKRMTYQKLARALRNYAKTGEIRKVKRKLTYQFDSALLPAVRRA
In short: as §1

ELK3 = target: T6, ELK3 (Homo sapiens, UniProt P41970 1-407)
T6 sequence: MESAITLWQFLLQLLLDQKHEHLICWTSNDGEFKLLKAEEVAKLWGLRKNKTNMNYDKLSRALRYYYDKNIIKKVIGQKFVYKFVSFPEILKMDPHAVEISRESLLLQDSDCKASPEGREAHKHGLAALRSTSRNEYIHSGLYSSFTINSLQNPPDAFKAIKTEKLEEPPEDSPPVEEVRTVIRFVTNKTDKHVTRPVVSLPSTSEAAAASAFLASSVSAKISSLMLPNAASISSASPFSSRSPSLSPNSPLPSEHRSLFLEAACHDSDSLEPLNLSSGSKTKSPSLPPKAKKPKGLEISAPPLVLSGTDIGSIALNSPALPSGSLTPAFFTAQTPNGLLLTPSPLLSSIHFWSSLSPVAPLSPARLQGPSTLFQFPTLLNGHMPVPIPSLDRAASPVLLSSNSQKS
In short: as §1

Sequence: AAGAAA
- binding signal (FLI1): 1.08 fold enrichment (6-mer frequency, TF over GST control)
- binding signal (ELK1): 1.14 fold enrichment (6-mer frequency, TF over GST control)
- binding signal (GABPA): 1.25 fold enrichment (6-mer frequency, TF over GST control)
- binding signal (ERG): 1.2 fold enrichment (6-mer frequency, TF over GST control)
- binding signal (ELF1): 1.15 fold enrichment (6-mer frequency, TF over GST control)
- binding signal (EHF): 1.18 fold enrichment (6-mer frequency, TF over GST control)
- binding signal (SPI1): 1.22 fold enrichment (6-mer frequency, TF over GST control)
- binding signal (SPIB): 1.1 fold enrichment (6-mer frequency, TF over GST control)
- binding signal (ELK3): 1.22 fold enrichment (6-mer frequency, TF over GST control)
